PAX8 reporter – lowers PAX8-driven luciferase in RMG-I cells; AID 652154; actives 1.2% (n = 360,000); inhibition, % at 12.6 µM; RMG-I TPO-luciferase reporter, SteadyGlo, 24 h;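 active means mean replicate inhibition at least 60% with every replicate also reaching 60%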;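 further: luciferase light reporting Pax8 driven TPO promoter activity; plate controls were median of neutral control wells for no effect and mitoxantrone controls for full effect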
TRPM1 prom inh – MITF TRPM1 promoter inhibition in SK-MEL-5 cells | SK-MEL-5 TRPM1 promoter luciferase, 24 h | inhibition, % at 12.5 µM | actives 0.83% (n = 330,000) | AID 488899;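 active means mean inhibition across replicates of 60% or more, whatever share of single replicates reaches that level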
LMP1 NFkB inh – reduces LMP1-driven NF-kappaB luciferase signal | LMP1-induced NF-kappaB luciferase reporter cells, luminescence | inhibition, % at 12.5 µM | actives 0.69% (n = 350,000); in the data active means inhibition above about 41%;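 further: 0% = neutral control wells and 100% = reference inhibitor control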
EWS-Fli inh – blocks EWS/Fli oncoprotein-driven transcription. A673 NR0B1-luciferase reporter, viability-normalised. inhibition, % at 12.6 µM. actives 0.67% (n = 350,000). AID 651661;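 active means mean inhibition of at least 50% after viability correction, with every replicate also passing that limit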;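 further: firefly luciferase signal divided by Alamar Blue viability fluorescence both relative to DMSO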
LGR2 antag – inhibitors of bursicon-induced Drosophila LGR2 receptor cAMP signaling; HEK293 LGR2, CRE-luciferase, bursicon-stimulated, 4 h; inhibition, % at 9.99 µM; actives 0.35% (n = 380,000);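 active means drop in luminescence signal, shown as inhibition above about 50% in the replicate tests, limit read from the data, passing the limit was not always enough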;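 further: agonist challenge used bursicon conditioned medium at about half maximal strength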
Shn3 3UTR inh – inhibitors of Schnurri-3 3'UTR reporter in osteoblasts; Clone20 osteoblast Shn3 3'UTR firefly luciferase, 24 h; inhibition, % at 12.5 µM; actives 0.52% (n = 360,000); AID 588674;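 active means mean inhibition of at least 75% with every replicate also reaching 75%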;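 further: 0% = median of neutral control wells and 100% = pilot-screen positive control compound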
An asterisk follows results filed as active. The list is not random: actives were taken first. Their share in the collection is about 2.2%.

How did COc1ccc([C@H]2C[C@H](O)[C@@H](n3cc(-c4ccc(F)cc4)nn3)CN2Cc2cccs2)cc1 do in these assays?
PAX8 reporter: inconclusive; LMP1 NFkB inh: 39.0; EWS-Fli inh: 56.4*; LGR2 antag: 17.0; Shn3 3UTR inh: 43.3

How did CCOc1ccc(S(=O)(=O)N2CCC(C(=O)NCCc3ccc(OC)c(OC)c3)CC2)cc1 do in these assays?
PAX8 reporter: 1.9; TRPM1 prom inh: 5.3; LMP1 NFkB inh: -3.2; EWS-Fli inh: 2.0; LGR2 antag: 6.6; Shn3 3UTR inh: 11.0

How did CO[C@@H]1CN(C)C(=O)c2cc(NC(C)=O)ccc2OC[C@H](C)N(CCC(F)(F)F)C[C@H]1C do in these assays?
EWS-Fli inh: 2.0; LGR2 antag: -9.7

How did Cc1c(N=C2C=C(Br)C(=O)C(Br)=C2)c(=O)n(-c2ccccc2)n1C do in these assays?
PAX8 reporter: -17.4; TRPM1 prom inh: 11.2; LMP1 NFkB inh: 1.6; EWS-Fli inh: -2.3; LGR2 antag: -5.6; Shn3 3UTR inh: 8.1

What do the screens show for `COc1cccc(-c2ccc3c(c2)[C@H]2[C@H](CCN2C(=O)C2CCCCC2)[C@@H](CO)N3)c1`?
EWS-Fli inh: -2.3; LGR2 antag: 10.5

What do the screens show for `C[C@@H]1CN([C@@H](C)CO)C(=O)c2cccc(NC(=O)c3nc4ccccc4s3)c2O[C@@H]1CN(C)S(=O)(=O)c1ccc(Cl)cc1`?
PAX8 reporter: 26.9; EWS-Fli inh: -11.6; LGR2 antag: -1.6

How did COc1ccc2c3c(n(C)c2c1)[C@@H](CO)N(S(C)(=O)=O)CC31CN(C(=O)C2CCC2)C1 do in these assays?
PAX8 reporter: -21.2; EWS-Fli inh: -13.5; LGR2 antag: -11.2

How did O=C(N/N=C/c1c(F)cccc1Cl)C1CC1 do in these assays?
PAX8 reporter: -2.3; TRPM1 prom inh: -5.6; LMP1 NFkB inh: 2.1; EWS-Fli inh: -2.6; LGR2 antag: -0.3; Shn3 3UTR inh: -39.2

Results for O=C1C(=C2SCCCS2)CC/C1=C\c1ccc(F)cc1 ?
TRPM1 prom inh: 58.8; LMP1 NFkB inh: 77.4*; Shn3 3UTR inh: 22.8

Results for CCCc1ccc(C#N)c(SC2CC(=O)N(c3ccc(OC)cc3)C2=O)n1 (configuration not stated) ?
PAX8 reporter: -5.6; TRPM1 prom inh: -1.6; LMP1 NFkB inh: -6.3; EWS-Fli inh: -3.4; LGR2 antag: -34.5; Shn3 3UTR inh: -2.4

Results for CCc1cc(C(=O)N/N=C/c2ccc(O)cc2O)c2ccccc2n1 ?
PAX8 reporter: 66.5*; TRPM1 prom inh: 68.4*; LMP1 NFkB inh: 11.2; LGR2 antag: 34.4; Shn3 3UTR inh: 93.3*

What do the screens show for `C[C@@H]1CN([C@H](C)CO)C(=O)c2cc(NS(=O)(=O)c3ccc(Cl)cc3)ccc2O[C@@H](C)CCCCO[C@H]1CN(C)C(=O)Nc1ccc(F)cc1`?
PAX8 reporter: 66.6*; EWS-Fli inh: 1.9; LGR2 antag: 20.2

What do the screens show for `CN(Cc1ccccc1)C(=O)c1ccc(Nc2nc(C(N)Cc3ccccc3)cs2)nc1` (configuration not stated)?
PAX8 reporter: 25.1; EWS-Fli inh: 21.4; LGR2 antag: 13.1; Shn3 3UTR inh: 27.4

Results for O=C(N/N=C/c1ccco1)c1ccncc1 ?
TRPM1 prom inh: -3.4; LMP1 NFkB inh: -5.8; Shn3 3UTR inh: -29.7

How did Cc1ccc2c(CSc3nnc4ccccn34)cc(=O)oc2c1C do in these assays?
PAX8 reporter: 65.9*; TRPM1 prom inh: 4.5; LMP1 NFkB inh: -2.6; EWS-Fli inh: -37.4; LGR2 antag: -9.4; Shn3 3UTR inh: -21.9

What do the screens show for `Cc1ccc(C)c(S(=O)(=O)N2CCN(C(=O)C3CCN(c4ncnc5sc(C)c(C)c45)CC3)CC2)c1`?
PAX8 reporter: -5.5; TRPM1 prom inh: 30.3; LMP1 NFkB inh: 29.3; EWS-Fli inh: 25.1; LGR2 antag: 15.4; Shn3 3UTR inh: 89.3*

What do the screens show for `COc1cc(NC(=O)c2cc3c(Cl)nc4ccccc4c3s2)cc(OC)c1OC`?
PAX8 reporter: 11.9; TRPM1 prom inh: -11.2; LMP1 NFkB inh: 34.1; LGR2 antag: 20.1; Shn3 3UTR inh: 94.2*

Results for C[C@H]1CCCCO[C@H](CN(C)Cc2ccc(C(F)(F)F)cc2)[C@@H](C)CN([C@@H](C)CO)C(=O)c2cc(NC(=O)Nc3ccc4c(c3)OCO4)ccc2O1 ?
PAX8 reporter: 45.8; EWS-Fli inh: 8.5; LGR2 antag: 7.7

Results for COc1ccc2c3c([nH]c2c1)[C@@H](CO)N(C(=O)c1ccncc1)CC31CN(C(=O)CC2CC2)C1 ?
EWS-Fli inh: -7.1; LGR2 antag: -9.1

Results for COc1cc(C=c2c3ccccc3n3c2cc(-c2ccccc2)[n+]3C)cc(OC)c1OC ?
PAX8 reporter: 92.6*; TRPM1 prom inh: 64.6*; LMP1 NFkB inh: 7.0; EWS-Fli inh: 7.9; LGR2 antag: 6.6; Shn3 3UTR inh: 0.0

How did O=C(CCCc1ccccc1)Nc1cccc(C(=O)O)c1 do in these assays?
PAX8 reporter: 32.9; TRPM1 prom inh: 69.7*; LMP1 NFkB inh: 46.2*; EWS-Fli inh: inconclusive; LGR2 antag: 82.2*; Shn3 3UTR inh: 6.9

How did Cc1cccc(Nc2nc(N)nc(CCl)n2)c1 do in these assays?
PAX8 reporter: 89.8*; TRPM1 prom inh: -8.7; LMP1 NFkB inh: -26.9; EWS-Fli inh: 39.7; LGR2 antag: -8.7; Shn3 3UTR inh: 7.3

What do the screens show for `Cn1cccc1-c1cc(C(=O)N2CCc3c([nH]c4ccccc34)C2c2ccccn2)[nH]n1` (configuration not stated)?
PAX8 reporter: 33.2; TRPM1 prom inh: 56.5; LMP1 NFkB inh: 55.4*; EWS-Fli inh: -0.6; LGR2 antag: -11.8; Shn3 3UTR inh: 3.4

What do the screens show for `O=C(CSCC(=O)c1ccc([N+](=O)[O-])cc1)c1ccc([N+](=O)[O-])cc1`?
Shn3 3UTR inh: -1.0

How did C[C@H](CO)N1C[C@H](C)[C@H](CN(C)Cc2ccncc2)Oc2ccc(NS(=O)(=O)c3ccc(F)cc3)cc2C1=O do in these assays?
PAX8 reporter: -10.1; EWS-Fli inh: 4.5; LGR2 antag: 1.8

How did C[C@H]1CN([C@@H](C)CO)S(=O)(=O)c2ccc(C#CC3(O)CCCC3)cc2O[C@@H]1CN(C)C(=O)c1ccccc1 do in these assays?
EWS-Fli inh: 17.4; LGR2 antag: -8.3

What do the screens show for `CCCc1nc2c(=O)n(C)c(=O)nc-2n(C)n1`?
PAX8 reporter: 104.1*; TRPM1 prom inh: 104.2*; LMP1 NFkB inh: 90.1*; EWS-Fli inh: 45.1; LGR2 antag: 101.8*; Shn3 3UTR inh: 97.2*
